Screening data (PubChem)
Most compounds without a hit are left out; they make up all but 3.3% or so of the library.
Calb FLC: C. albicans growth modulation with fluconazole; growth inhibition, % (no concentration beside the values); C. albicans CaCi-2 (fluconazole-resistant clinical isolate) + fluconazole, Alamar Blue growth, 48 h; 0.57% of 300,000 active;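 active = growth inhibition above about 58% in most replicates, limit read from the data, passing the limit was not always enough; inconclusive = exactly half the replicates above a set limit; inactive = most replicates below a set limit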;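 also: all wells also contain fluconazole at 8 µg/ml as a sub-toxic cotreatment; 0% = median of DMSO wells and 100% = median of geldanamycin control wells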
Efflux pump mplx: inhibitors of Candida antifungal efflux pumps expressed in yeast | S. cerevisiae Candida pump triplex, Nile Red efflux | inhibition, % at 10 µM | 0.44% of 330,000 active;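 active = plate passing quality check with inhibition over a set limit, or well fluorescence over plate mean plus 4 SD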;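 also: Nile Red retained in pooled yeast measured as flow cytometry median fluorescence; 0% = buffer negative control and 100% = Enniatin B positive control; higher means more Nile Red kept so more efflux inhibition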
PHOSPHO1 block: blocks human PHOSPHO1 phosphatase activity. Q8TCT1. recombinant PHOSPHO1, absorbance phosphatase assay. inhibition, % at 13.3 µM. 1.1% of 290,000 active; in the data active = inhibition above about 60%
Cardio protect: protects H9c2 cardiomyocytes from peroxide injury | H2O2 injury protection, ATPLite, 2 h | protection from H2O2 cell death, % at 20 µM | 0.63% of 360,000 active | AID 588492;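 active = compounds giving at least 50% protection of heart cells from peroxide-induced death in the single-dose screen, raw or plate-pattern-corrected value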;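 also: 0% = DMSO wells with peroxide and 100% = DMSO wells without peroxide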
KCC2 mod: KCC2 (human) Cl- transport modulation; Q9H2X9; KCC2 cells, thallium flux FluoZin-2 fluorescence; B-score of Tl+ flux slope (higher = more flux/activation; lower = inhibition) at 10 µM; 2.2% of 190,000 active;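 active = thallium flux slope and its plate-corrected score both differing from the plate sample mean at a set confidence after two filtering rounds, in either direction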;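 also: slope of fluorescence scaled to starting intensity during 10 to 20 s after thallium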
Target sequence (Q9H2X9 whole entry, looked up): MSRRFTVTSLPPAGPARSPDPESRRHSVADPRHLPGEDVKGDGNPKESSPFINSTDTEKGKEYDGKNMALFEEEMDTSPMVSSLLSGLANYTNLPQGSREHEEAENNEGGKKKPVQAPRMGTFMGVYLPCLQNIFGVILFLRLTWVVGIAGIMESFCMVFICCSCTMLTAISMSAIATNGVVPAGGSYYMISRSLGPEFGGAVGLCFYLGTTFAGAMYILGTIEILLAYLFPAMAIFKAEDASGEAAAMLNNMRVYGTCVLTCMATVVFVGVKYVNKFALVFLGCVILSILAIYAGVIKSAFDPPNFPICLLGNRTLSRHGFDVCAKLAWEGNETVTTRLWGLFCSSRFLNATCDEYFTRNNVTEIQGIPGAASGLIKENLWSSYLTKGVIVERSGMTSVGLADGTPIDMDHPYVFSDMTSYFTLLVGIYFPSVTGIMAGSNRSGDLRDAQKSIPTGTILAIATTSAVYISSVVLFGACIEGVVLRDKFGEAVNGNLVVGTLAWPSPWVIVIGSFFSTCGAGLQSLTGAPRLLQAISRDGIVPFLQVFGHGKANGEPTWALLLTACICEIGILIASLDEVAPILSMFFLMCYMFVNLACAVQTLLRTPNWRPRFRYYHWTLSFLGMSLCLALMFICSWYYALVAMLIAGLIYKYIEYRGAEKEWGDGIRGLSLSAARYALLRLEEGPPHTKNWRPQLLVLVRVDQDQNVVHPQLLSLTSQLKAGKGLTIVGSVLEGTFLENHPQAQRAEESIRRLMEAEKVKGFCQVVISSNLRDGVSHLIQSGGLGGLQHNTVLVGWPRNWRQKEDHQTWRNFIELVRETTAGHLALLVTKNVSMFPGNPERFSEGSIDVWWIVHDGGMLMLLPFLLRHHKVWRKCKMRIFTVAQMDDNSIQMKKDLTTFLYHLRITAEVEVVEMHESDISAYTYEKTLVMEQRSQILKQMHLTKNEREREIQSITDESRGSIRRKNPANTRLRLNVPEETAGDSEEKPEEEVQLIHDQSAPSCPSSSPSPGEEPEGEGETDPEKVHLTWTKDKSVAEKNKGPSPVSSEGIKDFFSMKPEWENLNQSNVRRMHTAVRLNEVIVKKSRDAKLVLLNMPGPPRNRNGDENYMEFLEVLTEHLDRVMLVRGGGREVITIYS
KCC2 secondary: KCC2 (human) modulation, secondary assay. shares compounds with KCC2 mod. 15% of 3,700 active. HEK293-KCC2, thallium flux, FluoZin2 fluorescence; active compounds read high. normalised thallium flux (F/F0 slope) at 10 µM;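 active = thallium flux slope above the same plate's solvent-only control mean plus 3 SD; inconclusive = the two replicate wells disagree; inactive = no significant difference from solvent-only control wells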
KCC2 bumet counter: bumetanide-insensitive thallium flux in KCC2 cells with ouabain, counter-screen | shares compounds with KCC2 mod | HEK293-KCC2 + bumetanide/ouabain, thallium flux FluoZin2; active compounds read high | normalized thallium flux at 10 µM | 49% of 3,700 active;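 active = thallium entry rate above the same plate's blocked-transporter control wells by more than 3 SD; inconclusive = the two repeat wells disagree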;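 also: raw slope of fluorescence over initial fluorescence between 10 and 20 s after thallium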
KCC2 sec2: confirmation of human KCC2 transport modulators; 23% of 3,700 active; HEK293-KCC2, thallium flux FluoZin2 fluorescence; actives lie on both sides; F/F0 rise rate, 10–20 s post-thallium; normalized thallium flux at 10 µM; shares compounds with KCC2 mod;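 active = thallium flux slope more than 3 SD above or below the plate's solvent-only control mean, mostly below; inconclusive = the two repeat wells disagreed; inactive = no significant shift from solvent-only controls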;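 also: raw slope with 0.1% DMSO as baseline and bumetanide as block control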
HEK293 Tl flux: acts in parental HEK cells, KCC2 counter-screen. 46% of 3,700 active. thallium flux rate (normalised fluorescence) at 10 µM. HEK293 parental cells, thallium flux FluoZin2, ouabain; baseline-ratio fluorescence slope, 10–20 s after thallium. AID 1716. shares compounds with KCC2 mod;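 active = thallium flux rate significantly above the same plate's solvent-only control wells, beyond their mean plus 3 SD; inconclusive = the two replicate wells gave conflicting results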
KCC2 retest ouab: KCC2 (human) modulation, ouabain retest; shares compounds with KCC2 mod; HEK293-KCC2, thallium flux FluoZin2 fluorescence; bidirectional: low = inhibitor, high = activator; raw Tl+ flux slope (below DMSO = inhibition, above = activation) at 10 µM; 48% of 3,700 active; AID 1717;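 active = thallium flux slope beyond 3 SD from same-plate DMSO control mean in most replicates, usually higher, sometimes lower; inconclusive = repeat tests gave conflicting results; inactive = no significant difference from controls in most replicates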;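 also: slope of initial-normalized fluorescence between seconds 10 and 20 after thallium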
HEK counter2: counter-screen for KCC2 modulators: effect in parental HEK293 cells; shares compounds with KCC2 mod; thallium flux FluoZin-2 fluorescence slope; 33% of 3,700 active; thallium flux slope at 10 µM;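 active = thallium flux slope above the same plate's solvent-control mean plus 3 SD in both duplicate wells; inconclusive = duplicate wells that disagreed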;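 also: run without ouabain in cells lacking the KCC2 cotransporter; slope of fluorescence scaled to its starting value between 10 and 20 s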
* marks the source's active call; other numbers are inactive results; ? = inconclusive; . = no result given.

SMILES	Calb FLC	Efflux pump mplx	PHOSPHO1 block	Cardio protect	KCC2 mod	KCC2 secondary	KCC2 bumet counter	KCC2 sec2	HEK293 Tl flux	KCC2 retest ouab	HEK counter2
Cc1ccc(-n2nnnc2SCC(=O)N2CCc3ccccc3C2)cc1	-26	0	4	8	-3.6*	0.0075	0.0059	0.028	0.0071	0.021*	0.011
O=C(c1nn2c(C(F)(F)F)cc(-c3ccco3)nc2c1Br)N1CCCc2ccccc21	34	0	-13	-13	.	?	0.0047	0.025*	0.0075	?	0.011
S=c1[nH]nc(-c2ccc(Cl)cc2)n1/N=C/C=C/c1ccco1	46	0	36	6	30*	0.016*	0.11*	0.039	0.036*	0.038*	0.015*
Cc1ncccc1C(=O)N1CCCC(CNC(=O)c2ccc(-c3ccccc3)cc2)C1 (centres undefined)	-11	0	28	-2	-4.4*	0.011	0.0057	?	0.0081	0.017*	0.011
COc1ccc(CCNC(=O)CCNC(=O)N2CC(=O)Nc3ccccc32)cc1	-1	0	-1	-2	.	.	.	.	.	.	.
COc1ccc(CSCCc2n[nH]c(=S)n2-c2ccccc2)cc1C	-6	0	-89	-6	55*	0.0091	0.029*	0.034	0.023*	0.02	0.012
COc1cccc(NC(=S)/C(=C(\[O-])c2ccc([N+](=O)[O-])cc2)[n+]2ccccc2)c1	-6	0	27	-2	0.81	.	.	.	.	.	.
S=c1nc(-c2csc3c2CCCC3)[nH][nH]1	-58	0	-18	-4	4.2*	0.016	0.016*	0.031	0.015*	0.022*	0.017*
O=C(Cc1ccc(NC(=O)C2CCCN(C(=O)C3CCC3)C2)cc1)Nc1cccc(C(=O)N2CCCCC2)c1 (centres undefined)	.	.	.	-7	.	.	.	.	.	.	.
Cc1ccc([C@@H]2C[C@H]3[C@@H](CN2S(=O)(=O)c2ccc(Cl)cc2)C(=O)C[C@@H](c2ccc(Cl)cc2)N3S(=O)(=O)c2ccccc2C)cc1	.	.	.	-10	.	.	.	.	.	.	.
Cc1ccc(-n2[nH]c(C)c(C=Nc3ccc(C)cn3)c2=O)cc1	-9	0	-13	-5	9.4*	0.011	0.02*	0.033	0.022*	?	0.014*
O=C(NCc1ccccc1)c1sc(=S)n2c1[nH]c(=O)c1ccccc12	87*	0	-1	-17	20*	0.0053	0.065*	?	0.056*	0.054*	0.045*
O=C(NC(=S)NCc1ccccc1)c1ccc(Br)o1	-15	0	8	-4	.	.	.	.	.	.	.
CCN(CC)c1ccc(NC(=O)c2ccccc2F)cc1	2	0	62*	-17	-6.2*	0.017	?	0.029	0.0072	0.014	0.0095
COc1cc(OC)cc(C(=O)Nc2cccc3cccnc23)c1	1	0	24	14	.	.	.	.	.	.	.
COc1ccc(NC(C)=O)cc1S(=O)(=O)N(C)Cc1c(C)nn(-c2ccccc2)c1C	.	0	.	6	.	.	.	.	.	.	.
C=CCn1c(O)c(N=NC(=S)Nc2ccccc2F)c2ccccc21	-5	0	-19	21	107*	0.036*	0.14*	0.05*	?	0.089*	0.028*
CCOC(=O)c1c(C)[nH]c(C)c1C(=O)CSc1nc2ccccc2n1CC	30	1	-1	9	0.13	.	.	.	.	.	.
O=C(O)CC/C(=C\c1cccc(NC(=O)c2ccccc2Cl)c1)c1nc2ccccc2s1	2	0	23	-1	-2.3*	0.007	0.0051	?	0.0077	?	0.012
COc1ccc(S(=O)(=O)NCCSCc2ccco2)cc1Cl	10	0	5	8	6.4*	0.006	0.0045	0.03	0.0071	0.017	0.011
COc1cccc(CNc2cc(CSc3ccc(Cl)cc3)nc(C)n2)c1	-3	0	6	-4	.	0.0074	0.0032*	0.03	?	0.018	0.0094
CCCCCCCCCC(=O)NNC(=O)c1c(O)c2ccccc2n(CCC)c1=O	6	0	36	-3	3.9*	0.015	0.0099*	0.03	0.0092*	0.018	0.012
C/C(N)=C(/C#N)C(=O)CSc1nnc(C)n1-c1ccccc1	33	0	-12	0	0.78	.	.	.	.	.	.
Cc1cc[n+](CC[n+]2ccc(C)cc2)cc1	5	0	.	0	.	.	.	.	.	.	.
Cc1n[nH]c(=S)n1/N=C/c1ccccc1OCc1ccc(Cl)cc1Cl	33	0	-2	-15	0	.	.	.	.	.	.
SMILES	Calb FLC	Efflux pump mplx	PHOSPHO1 block	Cardio protect	KCC2 mod	KCC2 secondary	KCC2 bumet counter	KCC2 sec2	HEK293 Tl flux	KCC2 retest ouab	HEK counter2
CCCCc1cc(=O)oc2cc(C)cc(OC(C)C(=O)NCc3ccncc3)c12 (centres undefined)	-3	0	7	13	.	.	.	.	.	.	.
O=C(NC1CCCCCC1)c1ccc[nH]c1=S	-7	0	-26	4	12*	0.013*	0.039*	0.029	0.016*	0.038*	0.011*
CCc1ccccc1N1CSC2=C(C#N)C(c3cc(OC)c(OC)cc3OC)CC(=O)N2C1 (centres undefined)	9	0	6	8	-0.62	.	.	.	.	.	.
O=C(NNC(=O)c1csc(-c2cnccc2C(F)(F)F)n1)c1ccc(C(F)(F)F)cc1	-3	0	-3	14	5.9*	?	0.041*	0.028	0.013*	?	?
S=c1[nH]nc(-c2ccccn2)n1/N=C/c1ccc(-c2ccccc2Cl)o1	40	0	46	8	132*	0.12*	0.14*	0.031	0.13*	0.15*	0.013*
CN(C(=S)NC(=O)C1(C)CC1(Cl)Cl)c1ccccc1 (centres undefined)	24	0	27	4	5.1*	0.022*	0.026*	?	0.02*	0.027*	0.02*
CCn1c(SCC(=O)Nc2ccc(Cl)cc2)nc2nc3c(cc2c1=O)CCCC3	14	0	1	9	4.8*	?	0.015*	0.033	0.013*	?	0.013*
CC(C)N1C(=O)S/C(=C/c2ccccc2OCc2ccc(C(=O)O)cc2)C1=O	17	0	11	2	-4.7*	0.0064	0.0047	0.024*	0.0064	0.014*	0.0088
CCOC(=O)c1c(C)n(C)c2cc(Br)c(OC)cc12	2	0	-9	-7	-0.047	.	.	.	.	.	.
O=C(Cc1ccc(Br)cc1)NNC(=O)Nc1ccc(Cl)cc1	2	0	12	1	0.2	.	.	.	.	.	.
